Active and inactive are the calls of the source.
Columns and labels:
[1] = tested on: PRMT1 (protein arginine N-methyltransferase 1); test: PRMT1 binders on small-molecule microarrays, primary screen, biochemical, small-molecule microarray, 635 nm fluorescence (AID 1088); conditions: small-molecule microarray binding, higher = more signal;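 further: binding of Prmt1 protein to compounds spotted on small-molecule microarray slides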
[2] = yeast growth modulation, basal conditions, primary screen, YJM789 clinical isolate, OD600, 24 h (AID 1089);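 further: growth of clinical yeast isolate S. cerevisiae YJM 789 seeded 1000 cells per well; test concentration not given here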; conditions: S. cerevisiae YJM789 growth, higher = more signal, called active from +8 up or from −8 down
[3] = fission yeast growth modulation, primary screen, strain 972, OD600, 24 h, no modulator (AID 1090);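 further: basal condition with compound alone and no growth modifier present; test concentration not given here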; conditions: S. pombe 972 growth, higher = more signal, called active from +8 up or from −8 down
[4] = S. cerevisiae growth modulation with rapamycin, primary screen, strain BY4716, OD600, 96 h (AID 1091); conditions: higher = more signal, called active from +8 up or from −8 down; further: test concentration not given here
[5] = biological target: Torsin-1A-interacting protein 2 (Homo sapiens) (UniProt Q8NFQ8); test: LULL1 binders on small-molecule microarray, primary screen, cell lysate, human LULL1 lysate, 635/667 nm fluorescence (AID 1092); conditions: hLULL1 lysate binding, 635 nm fluorescence, higher = more signal;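 further: probe is lysate of COS7 cells overexpressing human LULL1; score merges per-feature 667 nm fluorescence with signal-to-noise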
[6] = E. coli growth modulation, two-sided OD650, primary screen, E. coli filamentation project, strain DRC41, 24 h (AID 1093); conditions: OD650, 24 h, higher = more signal, called active from +8 up or from −8 down;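 further: MC1000 strain lacking acrAB efflux and sulA so SOS filamentation is blocked; test concentration not given here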
[7] = small-molecule microarray binders of probe aLefty2, primary screen, biochemical, biotinylated probe, 635/667 nm fluorescence (AID 1094); conditions: higher = more signal;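 further: score merges spot fluorescence near 667 nm with spot signal-to-noise ratio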
[8] = tested on: Noggin (protein binding on small-molecule microarray); test: Noggin binders on small-molecule microarray, primary screen, biochemical, 635/667 nm fluorescence (AID 1095); conditions: 635 nm fluorescence, higher = more signal;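 further: score merges 667 nm feature fluorescence with signal to noise over triplicate slides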
[9] = biological target: Neurogenic locus notch homolog protein 3 (Homo sapiens) (UniProt Q9UM47); test: NOTCH3 binders on small-molecule microarray, primary screen, biochemical, 635/667 nm fluorescence (AID 1096); conditions: NOTCH3 binding, 635 nm fluorescence, higher = more signal
[10] = small-molecule microarray binders of probe aEGFR, primary screen, biochemical, biotinylated probe, 635/667 nm fluorescence (AID 1097); conditions: higher = more signal;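 further: probe is a biotinylated anti-EGFR antibody binding compounds printed on slides; score combines fluorescence near 667 nm and signal to noise of each spot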

Chain of Torsin-1A-interacting protein 2 (Homo sapiens) (Q8NFQ8 whole entry, looked up): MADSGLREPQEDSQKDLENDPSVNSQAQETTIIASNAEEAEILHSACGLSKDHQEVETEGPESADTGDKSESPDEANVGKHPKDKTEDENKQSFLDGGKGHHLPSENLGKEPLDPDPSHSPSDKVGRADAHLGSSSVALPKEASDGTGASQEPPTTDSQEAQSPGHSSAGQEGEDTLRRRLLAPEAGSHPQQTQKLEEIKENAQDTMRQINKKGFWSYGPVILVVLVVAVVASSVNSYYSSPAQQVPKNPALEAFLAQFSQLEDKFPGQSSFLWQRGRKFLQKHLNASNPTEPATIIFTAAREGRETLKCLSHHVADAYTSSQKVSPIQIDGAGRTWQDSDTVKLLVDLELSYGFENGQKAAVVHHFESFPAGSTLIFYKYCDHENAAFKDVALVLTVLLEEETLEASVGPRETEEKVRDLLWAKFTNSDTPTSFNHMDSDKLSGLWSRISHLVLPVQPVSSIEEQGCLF
Chain of Neurogenic locus notch homolog protein 3 (Homo sapiens) (Q9UM47 whole entry, looked up): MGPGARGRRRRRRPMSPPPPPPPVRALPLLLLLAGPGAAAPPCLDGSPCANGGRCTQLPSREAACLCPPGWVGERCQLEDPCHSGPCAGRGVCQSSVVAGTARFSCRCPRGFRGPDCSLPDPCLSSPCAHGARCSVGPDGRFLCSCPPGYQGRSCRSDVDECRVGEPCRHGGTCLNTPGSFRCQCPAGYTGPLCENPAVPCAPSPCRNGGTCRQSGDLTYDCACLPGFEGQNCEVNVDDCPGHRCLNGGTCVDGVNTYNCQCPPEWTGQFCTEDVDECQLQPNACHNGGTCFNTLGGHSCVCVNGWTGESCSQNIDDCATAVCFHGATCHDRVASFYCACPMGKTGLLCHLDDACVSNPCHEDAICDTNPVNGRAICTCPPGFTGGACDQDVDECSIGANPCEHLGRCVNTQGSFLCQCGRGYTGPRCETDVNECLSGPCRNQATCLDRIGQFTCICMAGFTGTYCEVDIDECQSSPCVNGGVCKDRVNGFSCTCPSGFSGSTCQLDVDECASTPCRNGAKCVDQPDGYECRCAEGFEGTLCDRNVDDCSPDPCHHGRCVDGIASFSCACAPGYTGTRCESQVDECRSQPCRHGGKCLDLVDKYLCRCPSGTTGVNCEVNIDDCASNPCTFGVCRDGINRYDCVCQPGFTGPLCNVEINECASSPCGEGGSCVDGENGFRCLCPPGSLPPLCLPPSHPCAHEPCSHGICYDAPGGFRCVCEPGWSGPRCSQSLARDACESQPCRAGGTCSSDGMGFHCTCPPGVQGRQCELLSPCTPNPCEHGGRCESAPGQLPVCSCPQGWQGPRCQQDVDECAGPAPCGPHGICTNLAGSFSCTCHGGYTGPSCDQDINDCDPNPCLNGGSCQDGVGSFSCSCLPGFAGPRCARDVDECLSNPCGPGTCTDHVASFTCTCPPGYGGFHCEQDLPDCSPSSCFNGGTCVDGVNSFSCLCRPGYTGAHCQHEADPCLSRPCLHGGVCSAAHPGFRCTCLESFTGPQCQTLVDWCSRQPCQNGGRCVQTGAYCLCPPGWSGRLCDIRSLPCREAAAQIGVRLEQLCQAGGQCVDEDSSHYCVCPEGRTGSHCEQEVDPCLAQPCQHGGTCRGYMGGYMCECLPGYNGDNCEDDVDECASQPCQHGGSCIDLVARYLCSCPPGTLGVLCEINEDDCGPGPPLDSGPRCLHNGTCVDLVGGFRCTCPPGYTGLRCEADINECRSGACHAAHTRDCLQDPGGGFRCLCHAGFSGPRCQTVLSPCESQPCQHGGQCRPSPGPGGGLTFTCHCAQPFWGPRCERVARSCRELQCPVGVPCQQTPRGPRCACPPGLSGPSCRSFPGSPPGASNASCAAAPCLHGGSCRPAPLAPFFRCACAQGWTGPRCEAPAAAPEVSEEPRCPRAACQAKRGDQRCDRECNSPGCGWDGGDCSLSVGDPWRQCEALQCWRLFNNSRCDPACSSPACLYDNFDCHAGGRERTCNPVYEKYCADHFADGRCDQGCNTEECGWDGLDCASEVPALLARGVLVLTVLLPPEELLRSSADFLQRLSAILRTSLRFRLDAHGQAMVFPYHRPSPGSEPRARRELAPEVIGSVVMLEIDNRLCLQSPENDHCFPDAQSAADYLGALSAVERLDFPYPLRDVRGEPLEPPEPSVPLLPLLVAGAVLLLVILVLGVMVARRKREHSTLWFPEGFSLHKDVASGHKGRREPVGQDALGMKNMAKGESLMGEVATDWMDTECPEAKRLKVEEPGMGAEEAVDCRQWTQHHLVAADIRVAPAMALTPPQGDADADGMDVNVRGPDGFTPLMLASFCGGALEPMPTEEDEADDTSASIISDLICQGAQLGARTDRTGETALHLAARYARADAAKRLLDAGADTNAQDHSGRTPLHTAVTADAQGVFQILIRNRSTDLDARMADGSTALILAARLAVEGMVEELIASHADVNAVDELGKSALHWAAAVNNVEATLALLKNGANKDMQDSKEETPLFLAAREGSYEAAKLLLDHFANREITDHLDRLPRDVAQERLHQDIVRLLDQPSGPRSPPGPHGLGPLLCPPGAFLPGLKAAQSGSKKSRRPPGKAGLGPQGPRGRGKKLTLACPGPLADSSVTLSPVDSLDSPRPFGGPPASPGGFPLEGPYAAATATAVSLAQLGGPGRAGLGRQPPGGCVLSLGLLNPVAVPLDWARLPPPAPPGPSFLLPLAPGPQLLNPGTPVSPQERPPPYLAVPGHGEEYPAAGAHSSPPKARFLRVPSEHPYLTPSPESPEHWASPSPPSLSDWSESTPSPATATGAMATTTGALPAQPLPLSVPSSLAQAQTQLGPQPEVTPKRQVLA

SMILES | composite z-score [1] | z-score [2] | z-score [3] | z-score [4] | composite z-score [5] | z-score [6] | composite z-score [7] | composite z-score [8] | composite z-score [9] | composite z-score [10]
C=CCN1C(=O)[C@]2(O[C@H](CCO)[C@@H]([Si](C)(C)c3ccc(OC)cc3)[C@@H]2C)c2ccccc21 | -0.539 | -2.75 (inactive) | -3.07 (inactive) | 5.72 (inactive) | 0.602 | -0.41 (inactive) | -0.0962 | -0.788 | -0.593 | -0.178
COC(=O)[C@@]1(Cc2ccc(F)cc2)[C@H]2c3cc(C(=O)N4CCCC4)n(CCO)c3C[C@H]2CN1C(=O)c1ccccc1 | -1.09 | -0.215 (inactive) | 1 (inactive) | -0.164 (inactive) | 2.88 | 0.208 (inactive) | 0.335 | 0.4 | 0.517 | 0.0753
COc1ccc([Si](C)(C)[C@@H]2[C@@H](CC(=O)N(CCO)Cc3ccccc3)O[C@]3(C(=O)N(Cc4ccc(N5CCC5=O)cc4)c4ccccc43)[C@H]2C)cc1 | -0.0625 | 0.127 (inactive) | -0.246 (inactive) | 1.87 (inactive) | 0.628 | 1.31 (inactive) | 0.536 | 0.343 | -0.0568 | -0.199
CN1C(=O)[C@]2(CCC(=O)OC(C)(C)C)N=C(c3ccc(OCCCO)cc3)O[C@@H]2c2ccccc21 | 1.55 | 0.494 (inactive) | -0.243 (inactive) | 0.872 (inactive) | 3.06 | 0.95 (inactive) | 0.0079 | 1.9 | 1.13 | -0.04
COCCOC(=O)N1C(=O)[C@@]2(c3cc(C#CC4=CCCCC4)ccc31)[C@H](C(=O)N1CCN(c3ncccn3)CC1)[C@H]1C(=O)O[C@H](c3ccccc3)[C@H](c3ccccc3)N1[C@@H]2c1ccccc1OCCO | 1.53 | 1.3 (inactive) | 0.683 (inactive) | 4.42 (inactive) | 2.75 | 1.96 (inactive) | -0.0687 | 1.14 | 1.04 | -0.0749
COC(=O)C(CC#Cc1ccc2c(c1)[C@]1(C(=O)N2)[C@H](c2ccc(O)cc2)N2[C@H](c3ccccc3)[C@H](c3ccccc3)OC(=O)[C@H]2[C@@H]1C(=O)N1CCc2cc(OC)c(OC)cc2C1)C(=O)OC | 1.54 | 1.39 (inactive) | 1.12 (inactive) | 0.735 (inactive) | 1.59 | -0.829 (inactive) | -0.109 | 0.958 | 1.05 | 0.232
COC(=O)[C@@]1(Cc2ccc(F)cc2)[C@H]2c3cc(C(=O)N(C)C)n(CCn4cc([N+](=O)[O-])nc4C)c3C[C@H]2CN1C(=O)c1ccccc1 | -0.394 | 0.126 (inactive) | 0.713 (inactive) | 0.942 (inactive) | 2.87 | -1.66 (inactive) | 0.12 | -0.885 | -0.455 | -0.0039

Source: PubChem BioAssay
